We go through nine molecules from PubChem BioAssay (NCI).

The panel holds about 83,000 compounds, 20% with a hit somewhere; the sample as a whole holds those more often.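 Interpretation: 100, growth as untreated; towards 0, rising growth inhibition; 0, no net growth; 0 to -100, cell death. Compounds scoring below 10 were considered active.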 Unmarked numbers belong to inactive results. The source made the active and inactive calls.

Test systems include NCI-H23 lung; NCI-H226 lung; NCI-H322M lung; HOP-62 NSCLC; NCI-H460 lung; NCI-H522 lung; A549/ATCC NSCLC; 786-0 renal; COLO 205 colon; DU-145 prostate; K-562 leukemia; MALME-3M melanoma; MDA-MB-231 breast; RXF 393 renal; SF-268 CNS; SF-295 CNS; SF-539 CNS; UACC-257 melanoma; M14 melanoma; HOP-92 NSCLC.
Common to all, as to test: NCI-60 one-dose screen, 48 h (100 = growth as untreated, 0 = no growth, -100 = all killed)
What all share (conditions): 10 µM unless noted

As to `c1csc(-c2[nH]nc3c2CCc2ccccc2-3)c1`, the growth in the assay on NCI-H23 lung is 95.8%; in the assay with NCI-H226 lung, 80.9%; in the assay with NCI-H322M lung it was 55.4%; in the assay with HOP-62 NSCLC it was 91.1%; with NCI-H460 lung, 55%; with NCI-H522 lung it was 101%. Also, the growth in the assay with A549/ATCC NSCLC was 89.1%; in the assay with 786-0 renal, 103%; in the assay with COLO 205 colon it was -11.2% (active); with DU-145 prostate it was 103%; in the assay on K-562 leukemia, 114%; in the assay on MALME-3M melanoma, 79.3%. Further, the growth with MDA-MB-231 breast is 37.2%; with RXF 393 renal, 94.7%; with SF-268 CNS, 101%; in the assay with SF-295 CNS, 91.7%; in the assay on SF-539 CNS it was 82.1%; with UACC-257 melanoma it was 98.6%. Besides, the growth with M14 melanoma is 107%.

Turning to `CCC(=O)c1cc([N+](=O)[O-])c(Br)s1`, the growth with NCI-H23 lung is 93.4%; with NCI-H226 lung, 99.1%; in the assay with NCI-H322M lung, 101%; in the assay with HOP-62 NSCLC, 101%; in the assay on NCI-H460 lung it was 108%; in the assay with HOP-92 NSCLC, 89.1%. Also, the growth in the assay with A549/ATCC NSCLC is 105%; in the assay with 786-0 renal it was 109%; with COLO 205 colon, 11.5%; in the assay with DU-145 prostate it was 105%; in the assay with K-562 leukemia, 44.5%; with MALME-3M melanoma, 90.5%. Besides, the growth in the assay on MDA-MB-231 breast is 103%; in the assay with RXF 393 renal it was 91%; with SF-268 CNS, 96.6%; in the assay on SF-295 CNS it was 103%; in the assay with SF-539 CNS, 88.5%; with UACC-257 melanoma it was 96.5%. Moreover, the growth with M14 melanoma was 71.6%.

`Oc1cc(Cl)ccc1Cc1ccc(Cl)cc1O`: the growth with NCI-H23 lung was 20.6%; in the assay on NCI-H226 lung it was 96.6%; with NCI-H322M lung, 97%; with HOP-62 NSCLC, 60.5%; with NCI-H460 lung, 46%; in the assay on HOP-92 NSCLC it was -14.4% (active). Further, the growth with NCI-H522 lung is 33.8%; with A549/ATCC NSCLC it was 73.7%; in the assay with 786-0 renal it was 92.8%; in the assay on DU-145 prostate, 90%; with K-562 leukemia, 37.2%; in the assay with MALME-3M melanoma, 32.9%. The growth in the assay with MDA-MB-231 breast is 59.7%; with RXF 393 renal, 73.8%; with SF-268 CNS, 65.2%; in the assay on SF-295 CNS, 32.3%; in the assay on SF-539 CNS, 56.3%; in the assay on UACC-257 melanoma it was 58.7%.

In the case of `OC(c1cc2ccc(C(F)(F)F)cc2c2cc(C(F)(F)F)ccc12)C1CCCCN1` (stereo unspecified), the growth was -95.8% (active) in the assay with NCI-H23 lung; -71.4% (active) with NCI-H226 lung; -91.5% (active) with NCI-H322M lung; -100% (active) in the assay with HOP-62 NSCLC; -100% (active) in the assay on NCI-H460 lung; -87.7% (active) in the assay on NCI-H522 lung. Also, the growth was -97% (active) in the assay with A549/ATCC NSCLC; -85% (active) with 786-0 renal; -100% (active) in the assay with COLO 205 colon; -99.3% (active) in the assay on DU-145 prostate; -95% (active) in the assay with K-562 leukemia; -72.6% (active) in the assay with MALME-3M melanoma. The growth in the assay with MDA-MB-231 breast was -79.1% (active); with RXF 393 renal it was -79.6% (active); in the assay with SF-268 CNS it was -81.7% (active); in the assay with SF-295 CNS, -96% (active); in the assay with SF-539 CNS, -88.1% (active); in the assay with UACC-257 melanoma it was -86.4% (active). Besides, the growth in the assay with M14 melanoma was -85.2% (active).

As to `O=C1C=CC(=O)N1C1CCCCCCCCCCC1`, the growth with NCI-H23 lung was 89.9%; in the assay with NCI-H226 lung, 82.9%; in the assay with NCI-H322M lung it was 95.3%; in the assay with HOP-62 NSCLC it was 101%; in the assay with NCI-H460 lung, 106%; with NCI-H522 lung, 7.03% (active). Further, the growth in the assay on A549/ATCC NSCLC was 91.6%; in the assay on 786-0 renal it was 94.6%; in the assay with COLO 205 colon, 52.4%; in the assay with DU-145 prostate, 88.1%; with K-562 leukemia, -2.11% (active); in the assay with MALME-3M melanoma it was 72.9%. Further, the growth with MDA-MB-231 breast is 99.8%; in the assay with RXF 393 renal, 64%; in the assay on SF-268 CNS it was 100%; in the assay with SF-295 CNS, 90.8%; in the assay with SF-539 CNS, 98.5%; with UACC-257 melanoma, 66.6%. Moreover, the growth with M14 melanoma is 80.8%.

Consider `O=C1C=CC(=O)N1c1cc(Cl)c(Cl)cc1Cl`, for which the growth in the assay on NCI-H23 lung was 100%; with NCI-H226 lung, 100%; in the assay with NCI-H322M lung, 90.6%; in the assay on HOP-62 NSCLC it was 100%; in the assay with NCI-H460 lung, 107%; with HOP-92 NSCLC, 107%. The growth is 84.4% in the assay with NCI-H522 lung; 103% in the assay on A549/ATCC NSCLC; 96% in the assay with 786-0 renal; 109% in the assay on DU-145 prostate; 93.9% with K-562 leukemia; 96.6% with MALME-3M melanoma. For the same molecule, the growth is 120% with MDA-MB-231 breast; 106% in the assay with RXF 393 renal; 102% in the assay with SF-268 CNS; 97.5% in the assay with SF-295 CNS; 109% in the assay with SF-539 CNS; 101% in the assay on UACC-257 melanoma. Further, the growth with M14 melanoma was 103%.

On to `N#CC1c2ccccc2C=CN1C(=O)CCCl` (stereo unspecified), for which the growth in the assay on NCI-H23 lung was 94.2%; in the assay on NCI-H226 lung it was 94.1%; with NCI-H322M lung it was 93.8%; in the assay with HOP-62 NSCLC it was 99.8%; in the assay on NCI-H460 lung it was 106%; in the assay on HOP-92 NSCLC, 60.7%. Moreover, the growth in the assay with NCI-H522 lung was -71.6% (active); with A549/ATCC NSCLC it was 96.2%; in the assay on 786-0 renal, 82%; in the assay on DU-145 prostate it was 77.7%; in the assay on K-562 leukemia it was 32.3%; with MALME-3M melanoma it was 5.05% (active). Further, the growth with MDA-MB-231 breast was 103%; in the assay on SF-268 CNS, 104%; with SF-539 CNS it was 104%; in the assay with UACC-257 melanoma it was 79.9%; with M14 melanoma it was 97.3%.

In the case of `CCc1oc2ccccc2c1C(=O)c1cc(Br)c(O)c(Br)c1`, the growth in the assay on NCI-H23 lung is 52.9%; with NCI-H226 lung, 84%; in the assay with NCI-H322M lung it was 118%; in the assay with HOP-62 NSCLC, 81.8%; with NCI-H460 lung, 86.9%; in the assay with HOP-92 NSCLC it was 0.0238% (active). Besides, the growth with NCI-H522 lung is 30.8%; in the assay on A549/ATCC NSCLC, 66.5%; in the assay on 786-0 renal, 68.2%; in the assay with MALME-3M melanoma, 94.8%; with MDA-MB-231 breast, 58.9%; with RXF 393 renal, 51.6%. The growth in the assay on SF-268 CNS is 75.4%; in the assay on SF-295 CNS it was 52.8%; in the assay on SF-539 CNS, 65.5%; with UACC-257 melanoma, 66.2%; in the assay with M14 melanoma it was 49.7%.

Regarding `O=[N+]([O-])c1ccc(C2N(Cc3ccc(Cl)cc3)CCN2Cc2ccc(Cl)cc2)cc1`, the growth with NCI-H23 lung was 97.5%; with NCI-H226 lung, 95.1%; in the assay with NCI-H322M lung, 75.5%; in the assay on HOP-62 NSCLC, 94.5%; in the assay with NCI-H460 lung it was 101%; in the assay on HOP-92 NSCLC, -1.91% (active). Besides, the growth in the assay on NCI-H522 lung is 75.8%; in the assay with A549/ATCC NSCLC, 96%; in the assay on 786-0 renal it was 81.7%; in the assay with DU-145 prostate, 107%; with K-562 leukemia it was 67%; in the assay on MALME-3M melanoma, 109%. The growth in the assay on MDA-MB-231 breast is 79.6%; in the assay with RXF 393 renal, 74.4%; with SF-268 CNS, 90.1%; with SF-295 CNS, 92.1%; in the assay with SF-539 CNS, 86.3%; with UACC-257 melanoma it was 92%. Moreover, the growth with M14 melanoma was 86.2%.
